PubChem BioAssay (NCATS)
Results filed as inconclusive are left out. Active and inactive are the calls of the source. Calls follow the shape of the dose curve; as a rule, active = well fitted inhibition curve with a large enough effect in the signal ratio, with a control signal flat (not every such curve was filed as active); inconclusive = small, poorly fitted or top-dose-only effect, or effect the other way, or a change in a side signal; inactive = no such curve, though single readings can be large or run the other way; the % refers to the signal ratio.

Each compound was assayed against Peroxisome proliferator-activated receptor delta (Homo sapiens) (UniProt Q03181) (assay: qHTS assay for small molecule antagonists of peroxisome proliferator-activated receptor delta signaling (AID 588535)). Conditions: HEK293T PPARd-UAS-bla, beta-lactamase FRET ratio, 18 h; series mostly up to 76.7 µM; activity change, negative = inhibition: at the top concentration.
Sequence of Peroxisome proliferator-activated receptor delta (Homo sapiens) (Q03181 whole entry, looked up): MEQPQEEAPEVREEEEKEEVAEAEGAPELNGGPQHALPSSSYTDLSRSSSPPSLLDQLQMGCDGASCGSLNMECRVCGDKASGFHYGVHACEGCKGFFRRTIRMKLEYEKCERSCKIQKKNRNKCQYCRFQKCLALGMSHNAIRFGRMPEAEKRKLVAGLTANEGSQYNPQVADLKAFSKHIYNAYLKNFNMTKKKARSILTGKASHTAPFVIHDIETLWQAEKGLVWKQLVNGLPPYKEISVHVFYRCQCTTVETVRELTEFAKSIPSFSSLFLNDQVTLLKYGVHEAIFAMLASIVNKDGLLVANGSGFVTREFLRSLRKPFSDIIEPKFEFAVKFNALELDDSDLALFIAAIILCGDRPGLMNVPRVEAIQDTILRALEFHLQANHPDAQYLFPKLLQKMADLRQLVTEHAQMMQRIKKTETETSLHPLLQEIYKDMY
In short: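 Titrations were run on PPAR-delta-UAS-bla HEK293T cells in charcoal/dextran-stripped serum, incubated 18 h at 37 C. CCF4 fluorescence (460/530 nm) after 2 h RT; Hill equation yields IC50 and maximal response.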
CO was tested, and the “activity change, negative = inhibition” value was -5.88% (inactive). NCCN was tested, and the “activity change, negative = inhibition” value was -0.492% (inactive). In the case of CCCCO, the “activity change, negative = inhibition” value is reported as -24.3% (inactive). CC1=CC(=O)NS(=O)(=O)O1 was tested, and the outcome was “inactive”. For OC[C@H]1O[C@@](CO)(O[C@H]2O[C@H](CO)[C@@H](O)[C@H](O)[C@H]2O)[C@@H](O)[C@@H]1O, the “activity change, negative = inhibition” value was 3.61% (inactive). For CCCCC(CC)COS(=O)(=O)O (stereo not given), the “activity change, negative = inhibition” value was 5.4% (inactive). In the case of CO[C@@H]1[C@H](OC(=O)/C=C/C=C/C=C/C=C/C(=O)O)CC[C@]2(CO2)[C@H]1[C@@]1(C)O[C@@H]1CC=C(C)C, the “activity change, negative = inhibition” value is reported as 5.36% (inactive). Cc1ccc(S(=O)(=O)O)cc1C was tested, and the “activity change, negative = inhibition” value was -20.1% (inactive). In the case of Oc1cccc(O)c1O, the “activity change, negative = inhibition” value is reported as -22.6% (inactive). With CCCCC the “activity change, negative = inhibition” value was -14.1% (inactive). With OCC(O)CO the “activity change, negative = inhibition” value was -6.05% (inactive). For OCl, the “activity change, negative = inhibition” value was -13.7% (inactive). OB(O)O was tested, and the “activity change, negative = inhibition” value was 21.6% (inactive). In the case of COC(=O)c1ccccc1O, the outcome is reported as “inactive”. For Cc1ccc(S(=O)(=O)NCl)cc1, the “activity change, negative = inhibition” value was -3.35% (inactive). For C[Si](C)(C)O[Si](C)(C)C, the “activity change, negative = inhibition” value was 3.13% (inactive). In the case of Nc1ncnc2c1ncn2[C@H]1CC[C@@H](CO)O1, the outcome is reported as “inactive”. With N[C@@H](Cc1cc(I)c(Oc2ccc(O)c(I)c2)c(I)c1)C(=O)O the “activity change, negative = inhibition” value was 24.3% (inactive). With Cc1ncc[nH]1 the “activity change, negative = inhibition” value was -14.5% (inactive). CCCCCCCCCCCCCCCCCC(=O)OC[C@@H](O)[C@H]1OC[C@H](O)[C@H]1O was tested, and the “activity change, negative = inhibition” value was 26.1% (inactive). CC(C)[C@@H]1CC[C@@H](C)C[C@H]1O was tested, and the “activity change, negative = inhibition” value was 5.66% (inactive). Nc1nccs1 was tested, and the “activity change, negative = inhibition” value was -24.3% (inactive). With C=CC(C)(O)CC/C=C(\C)CCC=C(C)C (stereo not given) the “activity change, negative = inhibition” value was 7.24% (inactive). C/C=C/C=C/C(=O)O was tested, and the “activity change, negative = inhibition” value was -32.5% (inactive). With CC(C)CCCCCCc1ccc(O)cc1 the “activity change, negative = inhibition” value was -19.4% (inactive). For [O-][N+](=Nc1ccccc1)c1ccccc1, the “activity change, negative = inhibition” value was -2.16% (inactive). For CC(C)O, the “activity change, negative = inhibition” value was -7.67% (inactive). In the case of CN(CCO)CC(O)Cn1cnc2c1c(=O)n(C)c(=O)n2C (stereo not given) (tested in a mixture with another compound), the “activity change, negative = inhibition” value is reported as 10% (inactive). For c1ccc2ccccc2c1, the outcome was “inactive”. In the case of Nc1ccc(N=Nc2ccccc2)c(N)n1, the outcome is reported as “inactive”.
